According to PubChem BioAssay AID1159580 (chemical genetic matrix, 2015):
Where “and” joins values, the source holds several entries; their conditions need not be identical. Equal entries are not always repeated. Among all 5,500 compounds or so, about 2,000 (36%) were called active. About 18% were inconclusive and are not listed. Rule as the data show it: active = normalized growth mostly below about 0.91 (no sharp cut-off); inconclusive = no clear call, values can overlap the other calls; inactive = mostly above about 0.92. This is one part of the list.

Assay: chemical genetic growth profiling, strain panel (AID 1159580);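 also: tested at 20 µM; growth read once vehicle control cultures reached saturation at 30 °C; 1 = growth at the plate median or of vehicle wells; lower values mean less growth of the strain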
Conditions: S. cerevisiae deletion strains, growth OD

Measured: normalized growth

CCOC(=O)CCCCCCCCCCCCC1C=CCC1 (centres undefined)
inactive: locus YAL021C, strain ccr4, stronger effect = lower value 1.01 | locus YAL026C, strain drs2, stronger effect = lower value 1 | locus YAL030W, strain snc1, stronger effect = lower value 0.982 | locus YBL061C, strain skt5, stronger effect = lower value 0.977 | locus YBR009C, strain hhf1, stronger effect = lower value 0.922 | locus YBR023C, strain chs3, stronger effect = lower value 0.979 | locus YBR171W, strain sec66, stronger effect = lower value 0.973 | locus YBR231C, strain swc5, stronger effect = lower value 0.978 | locus YBR279W, strain paf1, stronger effect = lower value 0.981 | locus YCL011C, strain gbp2, stronger effect = lower value 0.967 | locus YCL016C, strain dcc1, stronger effect = lower value 0.981 | locus YCL061C, strain MRC1, stronger effect = lower value 0.983 | locus YCL069W, strain vba3, stronger effect = lower value 0.981 | locus YCR088W, strain abp1, stronger effect = lower value 0.983 | locus YDL005C, strain med2, stronger effect = lower value 0.974 | locus YDL040C, strain nat1, stronger effect = lower value 0.974 | locus YDR001C, strain nth1, stronger effect = lower value 0.994 | locus YDR069C, strain doa4, stronger effect = lower value 0.958 | locus YDR137W, strain rgp1, stronger effect = lower value 0.979 | locus YDR159W, strain sac3, stronger effect = lower value 0.978 | locus YDR195W, strain ref2 1.06 | locus YDR297W, strain sur2, stronger effect = lower value 0.984 | locus YDR334W, strain swr1, stronger effect = lower value 0.976 | locus YDR335W, strain msn5, stronger effect = lower value 1 | locus YEL003W, strain gim4, stronger effect = lower value 0.969 | locus YEL037C, strain rad23, stronger effect = lower value 0.989 | locus YEL061C, strain CIN8 (second series), stronger effect = lower value 0.978 | locus YER015W, strain faa2, stronger effect = lower value 0.982 | locus YER016W, strain bim1, stronger effect = lower value 0.978 | locus YER111C, strain swi4, stronger effect = lower value 0.958 | locus YFR010W, strain ubp6, stronger effect = lower value 0.969 | locus YGL167C, strain pmr1, stronger effect = lower value 0.972 | locus YGL173C, strain kem1, stronger effect = lower value 0.96 | locus YGL227W, strain vid30, stronger effect = lower value 0.962 | locus YGL240W, strain doc1, stronger effect = lower value 0.972 | locus YGL253W, strain hxk2, stronger effect = lower value 0.998 | locus YHR027C, strain rpn1, stronger effect = lower value 0.984 | locus YHR079C, strain IRE1, stronger effect = lower value 0.983 | locus YHR142W, strain chs7, stronger effect = lower value 0.975 | locus YJL092W, strain hpr5, stronger effect = lower value 0.994 | locus YJL095W, strain BCK1 (second series), stronger effect = lower value 0.969 | locus YJL115W, strain asf1, stronger effect = lower value 0.99 | locus YJL129C, strain trk1, stronger effect = lower value 0.91 | locus YJL154C, strain vps35, stronger effect = lower value 0.997 | locus YJL164C, strain tpk1, stronger effect = lower value 0.952 | locus YJL166W, strain qcr8, stronger effect = lower value 0.942 | locus YJL187C, strain SWE1, stronger effect = lower value 0.98
0.0494 (active) and 0.992 (inactive): locus YHR030C, strain SLT2, stronger effect = lower value
0.0599 (active) and 0.989 (inactive): locus YJL095W, strain BCK1, stronger effect = lower value
active: locus YAL013W, strain DEP1, stronger effect = lower value 0.054 | locus YBR021W, strain FUR4, stronger effect = lower value 0.0914 | locus YBR229C, strain ROT2, stronger effect = lower value 0.0494 | locus YCL029C, strain bik1, stronger effect = lower value 0.067 | locus YDL035C, strain GPR1, stronger effect = lower value 0.0527 | locus YDL074C, strain BRE1, stronger effect = lower value 0.0833 | locus YDL101C, strain DUN1, stronger effect = lower value 0.0581 | locus YDL134C, strain PPH21, stronger effect = lower value 0.0502 | locus YDL185W, strain tfp1, stronger effect = lower value 0.499 | locus YDL192W, strain arf1, stronger effect = lower value 0.0606 | locus YDR101C, strain arx1, stronger effect = lower value 0.0619 | locus YDR162C, strain NBP2, stronger effect = lower value 0.0522 | locus YDR318W, strain mcm21, stronger effect = lower value 0.0614 | locus YDR388W, stronger effect = lower value 0.0583 | locus YDR392W, strain spt3, stronger effect = lower value 0.497 | locus YDR502C, strain sam2, stronger effect = lower value 0.0641 | locus YEL061C, strain CIN8, stronger effect = lower value 0.054 | locus YER110C, stronger effect = lower value 0.0827 | locus YER155C, strain BEM2 (second series), stronger effect = lower value 0.594 | locus YER155C, strain BEM2, stronger effect = lower value 0.0734 | locus YER167W, strain BCK2, stronger effect = lower value 0.0529 | locus YGL078C, strain dbp3, stronger effect = lower value 0.688 | locus YGL086W, strain mad1, stronger effect = lower value 0.0537 | locus YGL248W, strain PDE1, stronger effect = lower value 0.0488 | locus YGR078C, strain PAC10, stronger effect = lower value 0.053 | locus YGR135W, strain pre9, stronger effect = lower value 0.06 | locus YGR252W, strain gcn5, stronger effect = lower value 0.11 | locus YHR013C, strain ard1, stronger effect = lower value 0.815 | locus YHR079C, strain IRE1 (second series), stronger effect = lower value 0.0604 | locus YHR094C, strain hxt1, stronger effect = lower value 0.0651 | locus YHR129C, strain ARP1, stronger effect = lower value 0.0559 | locus YHR200W, strain rpn10, stronger effect = lower value 0.0588 | locus YIL066C, strain RNR3, stronger effect = lower value 0.0493 | locus YIL073C, strain SPO22, stronger effect = lower value 0.148 | locus YIL125W, strain kgd1, stronger effect = lower value 0.773 | locus YIR030C, strain dcg1, stronger effect = lower value 0.0637 | locus YJL134W, strain LCB3, stronger effect = lower value 0.0504 | locus YJL168C, strain set2, stronger effect = lower value 0.0586 | locus YJL187C, strain SWE1 (second series), stronger effect = lower value 0.0498 | locus YJR043C, strain POL32, stronger effect = lower value 0.0731
